In PubChem BioAssay (EPA / NIEHS):
“And” between values parts separate entries of the source, which are not always exact repeats. Equal values may be shown once. Records with an inconclusive call do not appear. Where a structure was tested more than once in an assay, its records may differ in their call. The source made the active and inactive calls. The calls were made as follows, unless noted: active = hit-call score of the fitted dose curve at least 0.9, where 1 is the maximum; inactive = score below 0.9.

Experiments:
[1] = ATG_NFI_CIS: Attagene CIS-FACTORIAL HepG2 Assay for human Nuclear Factor I (NFI) (AID 2282989); conditions: HepG2 cis-regulatory reporter, NFI response element transcription; actives raise or lower the signal
Outline: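 HepG2, transient MRTU, 24 h exposure; RNA→cDNA→PCR→FAM label→HpaI→CE fluorescence. Bidirectional fit, DMSO = baseline.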

[2] = target: Myc proto-oncogene protein (Homo sapiens) (UniProt P01106); assay: ATG_Myc_CIS: Attagene CIS-FACTORIAL HepG2 Assay for human Myelocytomatosis (Myc) Proto-Oncogene Transcription Factor (AID 2282990); conditions: HepG2, Attagene cis-reporter transcription factor activity; actives raise or lower the signal
Outline: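 Cells of the HepG2 human liver line bear multiple cis-driven reporter transcription units. Reporter mRNA after 24 h exposure is reverse-transcribed, amplified, labelled and resolved by capillary electrophoresis, with gain- or loss-of-signal fitting relative to DMSO.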

[3] = ATG_NRF2_ARE_CIS: Attagene CIS-FACTORIAL HepG2 Assay for human Nuclear Factor Erythroid 2 Related Factor 2 (NFR2) response to Antioxidant Response Elements (ARE) (AID 2282992); conditions: HepG2 Attagene ARE/NRF2 reporter, transcription factor activity; actives raise or lower the signal;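 as to AC50: reporter mRNA level measured by RT-PCR and capillary electrophoresis fluorescence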
Outline: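 Multiplexed reporter mRNA profiling in HepG2 after a 24 h chemical exposure. Curves fitted in both directions relative to DMSO negative control.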

[4] = ATG_Oct_MLP_CIS: Attagene CIS-FACTORIAL HepG2 Assay for human Octamer-Binding Transcription Factor (Oct) (AID 2282993); conditions: HepG2 Attagene cis-factorial Oct reporter, mRNA; actives raise or lower the signal
Outline: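 Multiplexed cis-reporter assay in human liver HepG2 cells, 24 h incubation. Reporter RNA amplified and labelled, then resolved by capillary electrophoresis; DMSO serves as negative control and baseline.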

[5] = target: Cellular tumor antigen p53 (Homo sapiens) (UniProt P04637); assay: ATG_p53_CIS: Attagene CIS-FACTORIAL HepG2 Assay for human p53 Transcription Factor (AID 2282994); conditions: HepG2 p53 cis-element reporter, Attagene mRNA; actives raise or lower the signal
Outline: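 Multiplexed reporter mRNA assay in human HepG2 liver cells; cis-regulated units report endogenous factor activity. Values come from bidirectional curve fitting against DMSO negative control after 24 h treatment.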

[6] = BSK_3C_TissueFactor: BioMAP Diversity Plus: 3C Assay for Tissue Factor Biomarker Activity (AID 2282997); conditions: BioMAP 3C HUVEC, tissue factor biomarker readout; actives raise or lower the signal
Outline: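 Human vascular primary cells (umbilical vein endothelium) received test chemical; Tissue Factor was determined by ELISA at 24 h, and both gain and loss of signal versus DMSO were fitted.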

[7] = BSK_3C_VCAM1: BioMAP Diversity Plus: 3C Assay for Vascular cell adhesion molecule 1 (VCAM1) Biomarker Activity (AID 2282999); conditions: BioMAP 3C HUVEC, VCAM1 ELISA, cytokine-stimulated; actives raise or lower the signal
Outline: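 Endothelial cells from human umbilical vein are treated with test chemical. At 24 h, VCAM-1 is measured by ELISA, and responses in either direction are fitted relative to DMSO.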

[8] = BSK_4H_Eotaxin3: BioMAP Diversity Plus: 4H Assay for Eotaxin 3 Biomarker Activity (AID 2283000); conditions: primary human endothelial cells (HUVEC); actives raise or lower the signal
Outline: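 Readout is Eotaxin-3 (CCL26) level by ELISA in primary human umbilical vein endothelial cells harvested 24 h after chemical exposure; activity fitted in both directions against DMSO control.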

[9] = target: human Peroxisome Proliferator-activated Receptor delta (PPARd), PPARD (gene 5467) (UniProt Q03181); assay: ATG_PPARd_TRANS: Attagene TRANS-FACTORIAL HepG2 Assay for human Peroxisome Proliferator-activated Receptor delta (PPARd) (AID 2283002; active = hit-call score of the fitted dose curve at least 0.9, where 1 is the maximum)
Outline: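 Cell-based TRANS reporter: HepG2, transient MRTU transfection, 24 h exposure. Readout = reporter mRNA (RT-PCR/CE, 6-FAM). Gain-of-signal fit vs DMSO control.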

[10] = target: human Retinoic Acid Receptor beta (RARb), RARB (gene 5915) (UniProt P10826); assay: ATG_RARb_TRANS: Attagene TRANS-FACTORIAL HepG2 Assay for human Retinoic Acid Receptor beta (AID 2283004; active = hit-call score of the fitted dose curve at least 0.9, where 1 is the maximum)
Outline: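 Readout is reporter mRNA induction: RNA reverse-transcribed, PCR-amplified, FAM-labelled, HpaI-cut and resolved by capillary electrophoresis. Transiently transfected HepG2 cells carrying exogenous NR–Gal4 chimeras were dosed for 24 h; activity fitted upward relative to DMSO.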

[11] = target: Retinoic acid receptor alpha (Homo sapiens) (UniProt P10276); assay: ATG_RARa_TRANS: Attagene TRANS-FACTORIAL HepG2 Assay for human Retinoic Acid Receptor alpha (RARa) (AID 2283005; active = hit-call score of the fitted dose curve at least 0.9, where 1 is the maximum)
Outline: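 Reporter transcripts, measured by RT-PCR with fluorescent labeling and capillary electrophoresis after 24 h dosing, reflect activity of an exogenous human RARa–GAL4 fusion in transiently transfected HepG2. Fitted for increase relative to DMSO.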

[12] = BSK_3C_Proliferation: Cell Proliferation Assessment in the BioMAP Diversity Plus: 3C Assay (AID 2283006); conditions: primary human endothelial cells (HUVEC);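 as to AC50: potency may reflect either rise or fall in cell number versus DMSO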
Outline: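 Subconfluent HUVEC (3C system) cultured with chemical; relative cell number read at 48 h by sulforhodamine B total-protein staining (0.1% SRB after 10% TCA fixation, 560 nm). Bidirectional fit relative to DMSO.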

[13] = target: Peroxisome proliferator-activated receptor gamma (Homo sapiens) (UniProt P37231); assay: ATG_PPARg_TRANS: Attagene TRANS-FACTORIAL HepG2 Assay for human Peroxisome Proliferator-activated Receptor-gamma (PPARg) (AID 2283007; active = hit-call score of the fitted dose curve at least 0.9, where 1 is the maximum)
Outline: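 Gain-of-signal endpoint relative to DMSO, derived from reporter mRNA levels quantified by RT-PCR and capillary electrophoresis. Cells were HepG2 transiently expressing a chimeric NR-Gal4 construct with GAL4-UAS reporters, exposed to chemicals for 24 h.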

[14] = target: Nuclear receptor subfamily 1 group I member 2 (Homo sapiens) (UniProt O75469); assay: ATG_PXR_TRANS: Attagene TRANS-FACTORIAL HepG2 Assay for human Pregnane X Receptor (PXR) (AID 2283008; active = hit-call score of the fitted dose curve at least 0.9, where 1 is the maximum)
Outline: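 Measures mRNA induction of a GAL4-UAS-driven reporter in human HepG2 cells transiently expressing PXR fused to Gal4, following 24 h treatment. DMSO served as negative control and baseline.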

[15] = target: human Retinoic Acid Receptor gamma (RARg), RARG (gene 5916) (UniProt P13631); assay: ATG_RARg_TRANS: Attagene TRANS-FACTORIAL HepG2 Assay for human Retinoic Acid Receptor gamma (RARg) (AID 2283009; active = hit-call score of the fitted dose curve at least 0.9, where 1 is the maximum)
Outline: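 HepG2 transiently transfected with GAL4-UAS reporter units and chimeric NR-Gal4 constructs; 24 h compound exposure. Reporter mRNA quantified by RT-PCR, FAM labeling, HpaI digestion and capillary electrophoresis; gain-of-signal versus DMSO.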

[16] = ATG_NF_kB_CIS: Attagene CIS-FACTORIAL HepG2 Assay for human Nuclear Factor Kappa B (NF-kB) (AID 2282991); conditions: HepG2 Attagene cis-factorial NF-kB reporter mRNA; actives raise or lower the signal
Outline: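 Measures mRNA induction of an NF-kB-responsive cis-element reporter in HepG2 cells transfected with multiple reporter units, sampled 24 h post-dosing; quantified by fluorescence after RT-PCR and capillary electrophoresis, fitted for activation or inhibition against DMSO.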

[17] = target: human Peroxisome Proliferator-activated Receptor alpha (PPARa), PPARA (gene 5465) (UniProt Q07869); assay: ATG_PPARa_TRANS: Attagene TRANS-FACTORIAL HepG2 Assay for human Peroxisome Proliferator-activated Receptor alpha (PPARa) (AID 2283001; active = hit-call score of the fitted dose curve at least 0.9, where 1 is the maximum;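 as to AC50: potency for gain of reporter signal over DMSO so agonist or activator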)
Outline: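 Read-out is fluorescence of reporter cDNA fragments resolved by capillary electrophoresis after RT-PCR. Human HepG2 liver cells carried transfected PPARa-Gal4 chimera and GAL4-UAS reporter units, treated 24 h; activity scored as increase over DMSO.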

[18] = read-out: Intercellular Adhesion Molecule 1 (ICAM1), ICAM1 (gene 3383); assay: BSK_3C_ICAM1: BioMAP Diversity Plus: 3C Assay for Intercellular Adhesion Molecule 1 (ICAM1) Biomarker Activity (AID 2283003); conditions: primary human endothelial cells (HUVEC); actives raise or lower the signal
Outline: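 HUVEC primary cells stimulated under 3C conditions; ICAM1 measured by ELISA 24 h after compound dosing. Curves fitted bidirectionally against the DMSO baseline. Overt cytotoxicity checked by SRB staining of parallel cultures.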

[19] = BSK_3C_uPAR: BioMAP Diversity Plus: 3C Assay for Urokinase-type plasminogen activator receptor (uPAR) Biomarker Activity (AID 2282998); conditions: BioMAP 3C HUVEC, uPAR biomarker ELISA; actives raise or lower the signal
Outline: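 Dose primary human umbilical vein endothelial cells, incubate 24 h, measure cell-surface uPAR by ELISA, then fit the signal in both directions against the DMSO negative control.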

[20] = target: human RAR-related Orphan Receptor beta (RORb), RORB (gene 6096) (UniProt Q92753); assay: ATG_RORb_TRANS: Attagene TRANS-FACTORIAL HepG2 Assay for human RAR-related Orphan Receptor beta (RORb) (AID 2283010; active = hit-call score of the fitted dose curve at least 0.9, where 1 is the maximum)
Outline: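 HepG2 cells transiently transfected with GAL4-UAS reporter units expressing chimeric NR-Gal4 protein; reporter mRNA measured 24 h after dosing by RT-PCR, 6-FAM labelling and capillary electrophoresis. Gain-of-signal fitted relative to DMSO baseline.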

Measured: AC50

Chain of Nuclear receptor subfamily 1 group I member 2 (Homo sapiens) (O75469 whole entry, looked up, the tested form may be a part): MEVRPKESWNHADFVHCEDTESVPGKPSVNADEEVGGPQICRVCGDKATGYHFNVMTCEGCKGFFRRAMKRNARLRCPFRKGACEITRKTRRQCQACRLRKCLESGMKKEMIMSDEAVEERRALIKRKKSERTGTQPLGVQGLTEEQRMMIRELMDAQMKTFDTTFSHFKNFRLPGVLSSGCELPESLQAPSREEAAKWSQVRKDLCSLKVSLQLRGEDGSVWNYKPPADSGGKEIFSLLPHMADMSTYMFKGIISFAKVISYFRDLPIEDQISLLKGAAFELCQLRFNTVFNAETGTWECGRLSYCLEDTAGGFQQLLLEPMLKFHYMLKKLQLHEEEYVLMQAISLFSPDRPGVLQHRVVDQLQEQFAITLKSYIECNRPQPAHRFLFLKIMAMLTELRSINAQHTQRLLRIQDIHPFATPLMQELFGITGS
Chain of human RAR-related Orphan Receptor beta (RORb), RORB (gene 6096) (Q92753 whole entry, looked up, the tested form may be a part): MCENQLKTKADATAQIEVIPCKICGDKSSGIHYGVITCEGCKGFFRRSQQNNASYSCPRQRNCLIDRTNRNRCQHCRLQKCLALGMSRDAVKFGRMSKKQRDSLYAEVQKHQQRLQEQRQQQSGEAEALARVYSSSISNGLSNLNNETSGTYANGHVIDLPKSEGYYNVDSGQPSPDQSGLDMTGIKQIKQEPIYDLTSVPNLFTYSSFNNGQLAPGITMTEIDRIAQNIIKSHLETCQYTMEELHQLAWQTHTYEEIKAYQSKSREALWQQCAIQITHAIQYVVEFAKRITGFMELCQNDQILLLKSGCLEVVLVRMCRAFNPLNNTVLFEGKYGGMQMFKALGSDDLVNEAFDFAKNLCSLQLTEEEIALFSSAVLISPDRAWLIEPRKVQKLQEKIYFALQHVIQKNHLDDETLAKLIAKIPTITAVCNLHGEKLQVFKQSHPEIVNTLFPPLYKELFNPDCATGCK
Chain of Myc proto-oncogene protein (Homo sapiens) (P01106 whole entry, looked up): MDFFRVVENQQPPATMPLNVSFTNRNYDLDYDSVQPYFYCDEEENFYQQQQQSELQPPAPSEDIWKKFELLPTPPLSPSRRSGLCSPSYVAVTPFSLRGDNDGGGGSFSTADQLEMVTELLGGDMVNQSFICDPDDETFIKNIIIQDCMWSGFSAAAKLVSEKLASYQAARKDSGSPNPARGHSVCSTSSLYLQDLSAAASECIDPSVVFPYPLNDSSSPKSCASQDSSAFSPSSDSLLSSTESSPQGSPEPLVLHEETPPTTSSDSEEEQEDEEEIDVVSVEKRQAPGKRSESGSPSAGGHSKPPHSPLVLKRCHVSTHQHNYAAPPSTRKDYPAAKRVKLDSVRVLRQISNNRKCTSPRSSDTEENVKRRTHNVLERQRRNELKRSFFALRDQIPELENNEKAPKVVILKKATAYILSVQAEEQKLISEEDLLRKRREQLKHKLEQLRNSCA
Chain of human Retinoic Acid Receptor beta (RARb), RARB (gene 5915) (P10826 whole entry, looked up, the tested form may be a part): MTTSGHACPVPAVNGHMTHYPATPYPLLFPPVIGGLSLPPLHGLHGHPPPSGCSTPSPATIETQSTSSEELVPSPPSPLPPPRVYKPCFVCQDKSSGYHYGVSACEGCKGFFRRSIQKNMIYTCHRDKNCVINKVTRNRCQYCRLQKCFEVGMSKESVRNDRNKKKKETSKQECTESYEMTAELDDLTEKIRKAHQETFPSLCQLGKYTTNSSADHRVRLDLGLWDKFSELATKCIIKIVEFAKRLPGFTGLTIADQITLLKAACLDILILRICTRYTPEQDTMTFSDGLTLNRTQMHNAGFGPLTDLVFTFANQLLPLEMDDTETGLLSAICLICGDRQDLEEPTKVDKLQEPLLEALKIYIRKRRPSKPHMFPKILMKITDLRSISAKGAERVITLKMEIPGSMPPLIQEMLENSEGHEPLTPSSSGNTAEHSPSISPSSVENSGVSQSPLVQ
Chain of human Peroxisome Proliferator-activated Receptor alpha (PPARa), PPARA (gene 5465) (Q07869 whole entry, looked up, the tested form may be a part): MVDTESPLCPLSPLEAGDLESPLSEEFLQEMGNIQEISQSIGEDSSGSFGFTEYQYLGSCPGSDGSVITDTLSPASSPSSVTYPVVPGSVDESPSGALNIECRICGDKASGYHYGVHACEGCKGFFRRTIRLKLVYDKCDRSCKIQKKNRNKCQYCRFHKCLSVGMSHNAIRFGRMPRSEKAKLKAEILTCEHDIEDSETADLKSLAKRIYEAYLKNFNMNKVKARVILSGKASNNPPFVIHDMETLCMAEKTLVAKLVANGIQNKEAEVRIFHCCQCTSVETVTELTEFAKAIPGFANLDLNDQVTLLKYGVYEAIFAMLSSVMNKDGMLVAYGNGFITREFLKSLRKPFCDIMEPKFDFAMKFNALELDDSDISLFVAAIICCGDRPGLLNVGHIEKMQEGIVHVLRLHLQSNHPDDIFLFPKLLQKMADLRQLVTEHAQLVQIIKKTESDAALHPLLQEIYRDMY
Chain of Cellular tumor antigen p53 (Homo sapiens) (P04637 whole entry, looked up): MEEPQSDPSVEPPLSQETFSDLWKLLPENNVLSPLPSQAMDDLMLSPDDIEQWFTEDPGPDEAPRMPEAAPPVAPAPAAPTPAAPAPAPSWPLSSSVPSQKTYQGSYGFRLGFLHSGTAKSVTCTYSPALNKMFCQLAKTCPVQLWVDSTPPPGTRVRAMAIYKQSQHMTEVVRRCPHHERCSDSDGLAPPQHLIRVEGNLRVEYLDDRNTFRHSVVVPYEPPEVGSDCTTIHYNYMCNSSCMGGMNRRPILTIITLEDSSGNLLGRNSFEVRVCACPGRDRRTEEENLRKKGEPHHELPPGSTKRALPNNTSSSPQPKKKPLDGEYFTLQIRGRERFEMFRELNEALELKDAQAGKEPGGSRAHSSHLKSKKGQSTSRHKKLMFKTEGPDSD
Chain of Peroxisome proliferator-activated receptor gamma (Homo sapiens) (P37231 whole entry, looked up, the tested form may be a part): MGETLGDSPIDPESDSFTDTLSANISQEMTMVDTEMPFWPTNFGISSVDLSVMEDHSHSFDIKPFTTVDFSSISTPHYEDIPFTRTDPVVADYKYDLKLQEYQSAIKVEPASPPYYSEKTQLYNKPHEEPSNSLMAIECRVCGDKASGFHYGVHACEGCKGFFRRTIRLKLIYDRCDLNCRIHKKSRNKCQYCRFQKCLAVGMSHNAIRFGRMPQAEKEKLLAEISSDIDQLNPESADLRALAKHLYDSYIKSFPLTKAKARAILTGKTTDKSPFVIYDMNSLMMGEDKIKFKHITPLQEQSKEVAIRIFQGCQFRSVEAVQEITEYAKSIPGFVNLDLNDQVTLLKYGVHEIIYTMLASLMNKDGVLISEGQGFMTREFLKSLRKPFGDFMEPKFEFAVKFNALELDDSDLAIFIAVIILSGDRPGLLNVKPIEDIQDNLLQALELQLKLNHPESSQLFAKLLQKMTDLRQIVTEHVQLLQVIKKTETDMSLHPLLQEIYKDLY
Chain of Retinoic acid receptor alpha (Homo sapiens) (P10276 whole entry, looked up, the tested form may be a part): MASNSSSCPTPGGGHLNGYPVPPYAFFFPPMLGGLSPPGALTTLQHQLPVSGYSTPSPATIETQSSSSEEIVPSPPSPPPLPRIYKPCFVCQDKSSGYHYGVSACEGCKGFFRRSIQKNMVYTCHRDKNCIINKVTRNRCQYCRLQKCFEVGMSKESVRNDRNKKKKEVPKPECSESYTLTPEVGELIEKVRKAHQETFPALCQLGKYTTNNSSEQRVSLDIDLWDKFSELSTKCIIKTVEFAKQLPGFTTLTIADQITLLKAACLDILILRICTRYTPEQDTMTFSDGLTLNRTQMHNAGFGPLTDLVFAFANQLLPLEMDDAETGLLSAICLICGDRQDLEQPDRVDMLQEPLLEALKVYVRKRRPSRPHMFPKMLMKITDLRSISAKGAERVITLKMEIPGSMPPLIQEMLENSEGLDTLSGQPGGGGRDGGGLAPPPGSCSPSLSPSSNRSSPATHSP
Chain of human Peroxisome Proliferator-activated Receptor delta (PPARd), PPARD (gene 5467) (Q03181 whole entry, looked up): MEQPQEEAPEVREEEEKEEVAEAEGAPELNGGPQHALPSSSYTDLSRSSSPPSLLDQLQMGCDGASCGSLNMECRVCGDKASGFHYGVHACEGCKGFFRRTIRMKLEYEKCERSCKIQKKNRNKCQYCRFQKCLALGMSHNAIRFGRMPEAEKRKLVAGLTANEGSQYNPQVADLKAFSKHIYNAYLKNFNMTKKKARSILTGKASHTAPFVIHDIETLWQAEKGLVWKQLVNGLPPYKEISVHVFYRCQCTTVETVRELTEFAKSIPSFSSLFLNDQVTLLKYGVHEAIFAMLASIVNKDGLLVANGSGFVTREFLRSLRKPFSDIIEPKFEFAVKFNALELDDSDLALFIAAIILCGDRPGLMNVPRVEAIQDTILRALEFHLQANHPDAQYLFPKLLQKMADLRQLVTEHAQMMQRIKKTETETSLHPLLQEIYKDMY
Chain of human Retinoic Acid Receptor gamma (RARg), RARG (gene 5916) (P13631 whole entry, looked up, the tested form may be a part): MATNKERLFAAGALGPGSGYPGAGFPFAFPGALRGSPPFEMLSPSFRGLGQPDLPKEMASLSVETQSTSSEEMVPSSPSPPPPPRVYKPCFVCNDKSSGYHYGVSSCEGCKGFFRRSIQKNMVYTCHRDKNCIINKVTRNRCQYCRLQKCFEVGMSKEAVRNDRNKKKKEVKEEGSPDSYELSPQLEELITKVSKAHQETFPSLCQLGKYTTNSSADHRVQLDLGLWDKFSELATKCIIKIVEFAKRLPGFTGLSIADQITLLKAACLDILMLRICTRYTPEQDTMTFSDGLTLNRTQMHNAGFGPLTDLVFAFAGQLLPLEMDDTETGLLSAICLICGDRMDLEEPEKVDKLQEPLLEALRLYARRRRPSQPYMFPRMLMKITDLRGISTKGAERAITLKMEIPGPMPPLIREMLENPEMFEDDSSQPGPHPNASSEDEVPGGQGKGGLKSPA

Cc1oc2c(NC(=O)c3c(Cl)cccc3Cl)cccc2c1C(C)(C)O
active: [5] 25.6 µM | [6] 4.29 µM | [8] 7.04 µM | [12] 21.4 µM | [13] 3.28 µM | [14] 0.204 µM
not listed: [16] | [17] | [18] | [19] | [20]
inactive: all other assays above

Cc1occc1C(=O)Nc1ccc(C(=O)N2CCC(F)(F)/C(=C\C(=O)N3CCC(N4CCCCC4)CC3)c3ccccc32)cc1
inactive: [1] | [5] | [6] | [7] | [8] | [18] | [12]
active: [2] 58.3 µM | [16] 18.5 µM | [3] 22 µM | [4] 49.6 µM | [17] 53 µM | [13] 59.6 µM | [14] 25.5 µM

Cc1ncc(CO)c(CO)c1O
not listed: [10] | [11] | [15] | [16] | [18] | [20]
inactive: all other assays above

CC(=O)N1CCN(c2ccc(OC[C@H]3CO[C@](Cn4ccnc4)(c4ccc(Cl)cc4Cl)O3)cc2)CC1
inactive: [1] | [2] | [16] | [5] | [7] | [13] | [14]
active: [3] 24 µM | [4] 9.69 µM | [6] 31.1 µM | [8] 33.7 µM | [12] 23.8 µM

CN(C)c1ccc(C(=C2C=CC(=[N+](C)C)C=C2)c2ccc(N(C)C)cc2)cc1
inactive: [1] | [2] | [4] | [9] | [10]
active: [3] 2.43 µM | [5] 1.08 µM | [6] 5.5 µM | [19] 0.778 µM | [7] 5.56 µM | [8] 1.17 µM | [18] 10.3 µM | [12] 2.42 µM | [13] 16.8 µM

O=C1O[C@H]([C@@H](O)CO)C(O)=C1O
not listed: [10] | [11] | [14] | [15] | [16] | [17] | [18] | [20]
inactive: all other assays above

Cc1ccc(C(C)C)cc1
not listed: [11] | [13] | [15] | [16] | [18] | [19] | [20]
inactive: all other assays above

O=C(O)c1ccccc1C(=O)OCc1ccccc1
not listed: [9] | [10] | [15] | [18] | [19] | [20]
inactive: all other assays above

C[C@]12CC[C@@H]3c4ccc(O)cc4CC[C@H]3[C@@H]1CC[C@H]2O
active: [4] 27.2 µM | [5] 27.7 µM and 10.4 µM and 9.47 µM | [6] 18.1 µM | [19] 16.7 µM | [8] 25 µM | [12] 9.12 µM | [14] 4.02 µM [middle of 4 runs]
inactive: [1] | [2] | [3] | [4] | [5] | [7] | [9] | [10] | [11] | [13] | [15] | [20]

CCCCCCCCOC(=O)c1cc(O)c(O)c(O)c1
active: [3] 5.96 µM | [6] 20 µM | [7] 32.5 µM | [8] 17.3 µM | [17] 33.4 µM | [9] 39.7 µM | [12] 17 µM | [13] 39.8 µM | [14] 6.39 µM
inactive: [1] | [2] | [16] | [4] | [5] | [10] | [15] | [20]

O=c1[nH]sc2ccccc12
inactive: [2] | [16] | [4] | [17] | [9] | [13] | [20]
active: [1] 45.9 µM | [3] 6.26 µM | [5] 42.6 µM | [6] 8.49 µM | [7] 8.74 µM | [8] 8.99 µM | [18] 18.2 µM | [12] 1.55 µM
